Experimental data published in PubChem BioAssay (NCI).
This is part of a sample that, as a whole, favours compounds with a hit. Of some 83,000 tested, about 20% had one in any assay.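 Values shown are percent growth following 48 h exposure of cells in 96-well plates to a single concentration of compound; below 10 was considered active.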 Activity calls are given as the source filed them.

Assays:
Experiment in all cases: NCI-60 one-dose screen, 48 h (100 = growth as untreated, 0 = no growth, -100 = all killed)
Settings in all cases: 10 µM unless noted
[1] = system: HCT-15 colon
[2] = system: HT29 colon
[3] = system: SNB-75 CNS
[4] = system: SNB-19 CNS
[5] = system: U251 CNS
[6] = system: PC-3 prostate
[7] = system: SK-MEL-5 melanoma
[8] = system: UACC-62 melanoma
[9] = system: LOX IMVI melanoma
[10] = system: SK-MEL-28 melanoma
[11] = system: SK-MEL-2 melanoma
[12] = system: EKVX NSCLC
[13] = system: SN12C renal
[14] = system: UO-31 renal
[15] = system: TK-10 renal
[16] = system: ACHN renal
[17] = system: CAKI-1 renal
[18] = system: A498 renal
[19] = system: CCRF-CEM leukemia
[20] = system: MOLT-4 leukemia

Measured: growth

NS(=O)(=O)c1ccc(Nc2nc(N/N=C/c3c[nH]c4ccccc34)nc(Nc3ccccc3)n2)cc1
active: [9] -10.6%
inactive: [1] 75.5% | [2] 31.6% | [3] 70.8% | [4] 56.7% | [5] 28.1% | [6] 26% | [7] 39.8% | [8] 38.3% | [10] 45.9% | [11] 67.3% | [12] 67.4% | [13] 40.2% | [14] 49.2% | [15] 94.7% | [16] 81.2% | [17] 53.9% | [18] 51.2% | [19] 12.9% | [20] 19.9%

COc1ccc(C2CC(c3cccc(Nc4nc(Cl)nc5cc(OC)c(OC)cc45)c3)=Nc3c(N)nc(N)nc3N2)cc1 (stereo not given)
inactive: [1] 34.5% | [2] 57.8% | [3] 94.5% | [4] 70.1% | [5] 16.9% | [6] 62.7% | [7] 72.1% | [8] 95.6% | [9] 54.2% | [10] 101% | [11] 100% | [12] 92.1% | [13] 81.8% | [14] 90.7% | [15] 117% | [16] 100% | [17] 94% | [18] 94.7% | [19] 36% | [20] 43.6%

NC(=O)c1cccc(C#CCNC[C@H]2C[C@@H](n3ccc4c(Cl)ncnc43)[C@H](O)[C@@H]2O)c1
inactive: [1] 107% | [2] 105% | [3] 87.7% | [4] 102% | [5] 100% | [6] 102% | [7] 101% | [8] 96.1% | [9] 101% | [10] 102% | [11] 104% | [12] 106% | [13] 99.5% | [14] 92.4% | [15] 97.3% | [16] 106% | [17] 94.4% | [18] 94.7% | [19] 102% | [20] 114%

CCN1CCN(Cc2cn(-c3ccc(S(N)(=O)=O)cc3)nn2)CC1
inactive: [1] 104% | [2] 102% | [3] 95.6% | [4] 105% | [5] 109% | [6] 97.8% | [7] 103% | [8] 98.1% | [9] 102% | [10] 116% | [11] 115% | [12] 103% | [13] 104% | [14] 94% | [15] 108% | [16] 108% | [17] 96.5% | [18] 103% | [19] 104% | [20] 104%

CS(=O)(=O)c1ccc(-n2cc(/C=N/O)c(-c3ccccc3)n2)cc1
active: [9] -79.5%
inactive: [1] 76.6% | [2] 97.4% | [3] 87.7% | [4] 71.2% | [5] 72.1% | [6] 71% | [7] 21.2% | [8] 66.6% | [10] 93.3% | [11] 92.3% | [12] 81.7% | [13] 89.5% | [14] 76% | [15] 92.5% | [16] 78.4% | [17] 73.8% | [18] 83.7% | [19] 33.8% | [20] 28.7%

O=[N+]([O-])c1cc(/C=N/Nc2nc(N/N=C/c3ccc(Cl)c([N+](=O)[O-])c3)nc(N3CCCCC3)n2)ccc1Cl
inactive: [1] 49.7% | [3] 136% | [4] 72.6% | [5] 18.5% | [6] 53.4% | [7] 77.8% | [8] 43.1% | [9] 66% | [10] 62.2% | [11] 80.7% | [12] 78% | [13] 72.3% | [14] 47.5% | [15] 93.8% | [16] 35.2% | [17] 72.4% | [18] 108% | [19] 61.3% | [20] 42.3%
active: [2] 7.43%

Cc1ccc(-c2cc3nc(C(Cl)Cl)nc(-c4cccs4)n3n2)cc1
inactive: [1] 61.7% | [2] 39.2% | [3] 110% | [4] 63.8% | [5] 39.4% | [6] 66.5% | [7] 96.8% | [8] 78.9% | [9] 96.2% | [10] 87.4% | [11] 105% | [12] 66.3% | [13] 85.9% | [14] 70.7% | [15] 141% | [16] 21% | [17] 55.6% | [18] 84.3% | [19] 104% | [20] 98.6%

COc1ccc(Cn2cc3c(c2-c2cc(OC)c(OC)c(OC)c2)CCc2c(CN4CCOCC4)noc2-3)cc1
active: [18] -0.0936%
inactive: [1] 15.3% | [2] 11.7% | [3] 18% | [4] 27.1% | [5] 27.9% | [6] 31.9% | [7] 17.3% | [8] 19.1% | [9] 33.5% | [10] 60.7% | [11] 62.4% | [12] 43.4% | [13] 31.6% | [14] 39.5% | [15] 90.1% | [16] 43.4% | [17] 44.6% | [19] 16.3% | [20] 22.7%

C#Cc1nc(C(C)=O)cs1
inactive: [1] 99.4% | [2] 110% | [3] 85.5% | [4] 102% | [5] 102% | [6] 98.4% | [7] 104% | [8] 94.3% | [9] 94.7% | [10] 106% | [11] 111% | [12] 103% | [13] 102% | [14] 90.1% | [15] 104% | [16] 106% | [17] 87.2% | [18] 106% | [19] 96.9% | [20] 101%

CCO/C=N/C1=C(C#N)C(c2ccc(OC)cc2)c2sc3c(C)cccc3c2O1 (stereo not given)
active: [6] 9.28% | [18] -15.6% | [19] -2.18%
inactive: [1] 18.2% | [2] 10% | [3] 28.2% | [4] 28.3% | [5] 22.1% | [7] 39.5% | [8] 17.3% | [9] 34.8% | [10] 55.7% | [11] 36.5% | [12] 39.9% | [13] 25.2% | [14] 34.3% | [15] 78.5% | [16] 37.6% | [17] 33.3% | [20] 16.4%

Cc1cccc2c3c(sc12)C(c1ccc(F)cc1)C(C#N)=C(/N=C/c1ccc(Cl)cc1)O3 (stereo not given)
inactive: [3] 29.5% | [4] 26.4% | [6] 13.6% | [8] 18% | [10] 62.2% | [12] 47.8% | [13] 25.5% | [14] 34.6% | [15] 106% | [16] 25.7% | [17] 33.9% | [19] 13.5% | [20] 15.2%
active: [1] 3.92% | [2] -28.5% | [5] 4.91% | [7] 5.84% | [9] 9.59% | [11] -5.29% | [18] -20.2%

N/C(=N\C(N)=N\c1nc2ccccc2s1)c1cccc(F)c1
inactive: [1] 94.6% [5 µM] | [2] 111% [5 µM] | [3] 89.2% [5 µM] | [4] 96% [5 µM] | [5] 94.1% [5 µM] | [6] 75.5% [5 µM] | [7] 98.2% [5 µM] | [8] 89.1% [5 µM] | [9] 83.2% [5 µM] | [10] 108% [5 µM] | [11] 98% [5 µM] | [12] 81.4% [5 µM] | [13] 76.9% [5 µM] | [14] 82.8% [5 µM] | [15] 187% [5 µM] | [16] 85.9% [5 µM] | [17] 84% [5 µM] | [18] 97.1% [5 µM] | [19] 93.9% [5 µM] | [20] 84.9% [5 µM]

Cc1ccc(-n2cc(/C=C/C(=O)c3ccc(O)cc3)c(-c3ccc(S(C)(=O)=O)cc3)n2)cc1
inactive: [1] 26% | [2] 28.6% | [3] 87.5% | [4] 75.6% | [5] 72.3% | [6] 69.9% | [7] 61.7% | [8] 59.6% | [9] 41.9% | [10] 82.3% | [11] 101% | [12] 91.4% | [13] 63.5% | [14] 76.4% | [15] 117% | [16] 67.7% | [17] 73.4% | [18] 99.2% | [19] 48.8% | [20] 34.8%

COc1ccc(NC(=O)CSc2nnc(-c3ccc4nc(-c5ccccc5)[nH]c4c3)o2)cc1
inactive: [1] 92.2% | [2] 108% | [3] 101% | [4] 102% | [5] 102% | [6] 105% | [7] 85.9% | [8] 95% | [9] 101% | [10] 99.7% | [11] 105% | [12] 94% | [13] 96% | [14] 85.7% | [15] 121% | [16] 102% | [17] 101% | [18] 98% | [19] 91.6% | [20] 83.5%

COC(=O)c1[nH]nc2c1C1(C(=O)c3cccc4cccc1c34)C(C#N)=C(N)O2 (stereo not given)
inactive: [1] 99.4% | [2] 105% | [3] 80.4% | [4] 97.2% | [5] 105% | [6] 83.9% | [7] 98.6% | [8] 91.8% | [9] 97.7% | [10] 112% | [11] 105% | [12] 89.9% | [13] 100% | [14] 73.4% | [15] 122% | [16] 99.6% | [17] 79.7% | [18] 82.1% | [19] 106% | [20] 111%
